Sampled rows, rich in hits. Any-hit rate of the full collection: about 6.9%.
L3MBTL1 inh: qHTS Assay for the Inhibitors of L3MBTL1. Lethal(3)malignant brain tumor-like protein 1 (Homo sapiens), Q9Y468. AlphaScreen L3MBTL1–H3K9me1 peptide binding. Potency, µM (top dose mostly 57.1 µM), actives largely listed as inhibitors. 230,000 compounds, 0.66% hits. AID 485360, 2010; also: nearly all actives have a fitted effect of over 60% in size
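First, the protein-peptide complex forms for 30 min at room temperature (L3MBTL1 50 nM, biotinylated H3K9me1 peptide 75 nM). Next, compounds are pin-transferred and incubated 30 min. Finally, AlphaScreen beads are added and read after 30 min.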
HP1b binding inh: HTS for Inhibitors of HP1-beta Chromodomain Interactions with Methylated Histone Tails; Chromobox protein homolog 1 (Homo sapiens), P83916; AlphaScreen HP1-beta / biotin-H3K9me3 peptide binding; Potency, µM (highest dose often 114 µM), hits mostly inhibitors; 390,000 compounds, 0.56% hits; also: nearly all actives have a fitted effect of over 70% in size
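HP1-beta protein (50 nM final) preincubated 30 min at room temperature with biotinylated H3(1-18)K9me3 peptide (50 nM) in PBS pH 7.4, 0.01% Tween-20, then compound added for 30 min. AlphaScreen streptavidin donor/nickel chelate acceptor beads (10 ug/mL final), 30 min dark, luminescence read.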
BAZ2B inh: qHTS Assay for Inhibitors of BAZ2B; Bromodomain adjacent to zinc finger domain protein 2B (Homo sapiens), Q9UIF8; AlphaScreen BAZ2B-H3K14Ac peptide displacement; Potency, µM (titrated, usually from 114 µM), hits mostly inhibitors; 360,000 compounds, 4.4% hits; AID 504333, 2011; also: nearly all actives have a fitted effect of over 60% in size
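Complex of BAZ2B and biotin-H3K14Ac (50 nM apiece) forms over 30 min at RT, then faces library compounds up to 110 uM for another 30 min; AlphaScreen beads added, 20 min dark incubation, luminescence read.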
PLK1 PBD inh: qHTS for Inhibitors of PLK1-PDB (polo-like kinase 1 - polo-box domain): Primary Screen; Plk1 PBD binding of FITC phosphopeptide, fluorescence polarization; 360,000 compounds, 2.8% hits; Potency, µM, actives largely listed as inhibitors; Serine/threonine-protein kinase PLK1 (Homo sapiens), P53350; also: series mostly up to about 57 µM; nearly all actives have a fitted effect of over 65% in size
Target sequence (P53350 whole entry, looked up, the tested form may be a part): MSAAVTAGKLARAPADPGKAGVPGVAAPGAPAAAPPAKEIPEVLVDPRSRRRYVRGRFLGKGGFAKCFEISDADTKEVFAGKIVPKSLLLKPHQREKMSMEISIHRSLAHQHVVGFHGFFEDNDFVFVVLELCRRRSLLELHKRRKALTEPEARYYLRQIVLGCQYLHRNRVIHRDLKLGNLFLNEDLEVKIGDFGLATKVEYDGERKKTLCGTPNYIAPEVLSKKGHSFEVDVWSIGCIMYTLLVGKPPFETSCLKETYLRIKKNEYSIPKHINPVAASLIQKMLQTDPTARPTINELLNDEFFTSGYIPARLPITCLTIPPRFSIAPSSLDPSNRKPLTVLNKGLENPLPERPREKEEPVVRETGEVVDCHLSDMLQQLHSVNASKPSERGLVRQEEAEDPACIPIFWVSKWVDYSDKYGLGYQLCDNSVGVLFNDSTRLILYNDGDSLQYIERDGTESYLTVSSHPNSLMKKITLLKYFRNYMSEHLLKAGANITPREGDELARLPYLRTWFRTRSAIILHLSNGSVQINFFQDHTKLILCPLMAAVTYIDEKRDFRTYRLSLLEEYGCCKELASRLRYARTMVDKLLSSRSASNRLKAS
JMJD2A Tudor: qHTS Assay for Inhibitors of JMJD2A-Tudor Domain | Lysine-specific demethylase 4A (Homo sapiens), O75164 | AlphaScreen JMJD2A-Tudor / H3K4me3 peptide binding | Potency, µM (top dose mostly 114 µM), most hits filed as inhibitors | 390,000 compounds, 4.4% hits | AID 504339, 2011; also: nearly all actives have a fitted effect of over 50% in size
VDR inh: Inhibitors of the vitamin D receptor (VDR): qHTS. Vitamin D3 receptor (Homo sapiens), P11473. VDR-SRC2-3 peptide fluorescence polarization, 2 h. Potency, µM, hits mostly inhibitors. 400,000 compounds, 0.93% hits. AID 504847, 2011
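Compounds are added to VDR with labelled SRC2-3 coactivator peptide and held 2 h at room temperature. Inhibition of the VDR–peptide interaction is then read as a change in fluorescence polarization.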
Hits are given with their value; 0 = inactive; ? = inconclusive; - = no result given; ! = not confirmed by another sample; [ ] = remark or other dose. Calls follow the shape of the dose curve; as a rule, active = well fitted curve in the direction sought with a large enough effect; inconclusive = small, poorly fitted or top-dose-only effect, or another doubt; inactive = no such curve, though single readings can be large; an effect the other way counts as inactive or inconclusive.

SMILES	L3MBTL1 inh	HP1b binding inh	BAZ2B inh	PLK1 PBD inh	JMJD2A Tudor	VDR inh
Cc1nn(CC(=O)N2CCN(c3ccccc3)CC2)c(=O)c2cc3cc(F)ccc3n12	-	0	0	-	0	0
Cc1cccc(-c2nc(CSCC(=O)NCCc3ccc(Cl)cc3)c(C)o2)c1	-	0	0	-	0	0
Cc1ccccc1CNC(=O)c1ccc2[nH]c(C)c(C)c2c1	-	0	40µM	-	50µM	0
CSc1ccc(/C=N/N2CCN(Cc3ccccc3)CC2)cc1	0	44.7µM	12.6µM	0	44.7µM	0
COc1ccccc1/C=N/NC(=O)c1ccc(NC(=O)c2cccc([N+](=O)[O-])c2)cc1	?	-	0	-	-	-
C=CCOc1ccc(/C(O)=C2/C(=O)C(=O)N(CCCn3ccnc3)C2c2ccco2)cc1 (stereo not drawn)	0	0	50µM	0	?	0
O=C(NC(=S)Nc1ccccc1O)c1cccnc1	0[2.29 µM]	0	0	0	0	0
C#CCOCCOCCOCCNc1nc(N2CCN(C(=O)[C@H](CC(N)=O)n3cc(C(N)[C@@H](C)CC)nn3)CC2)nc(N2CCN(C(=O)[C@H](CCCCN)n3cc([C@@H](N)CC(N)=O)nn3)CC2)n1 (stereo partly drawn)	0	0	-	0	79µM	0
COc1ccccc1NC(=O)Cc1nnc(SCC(=O)Nc2ccccc2F)n1C	-	0	0	11.9µM	11.2µM	?
CCc1c(C)nc(N2CCN(c3ccc(F)cc3)CC2)[nH]c1=O	0	0	0	0	0	0
Cc1cc(=O)[nH]c(N/N=C/c2sccc2C)n1	0	0	0	0	0	0
O=C(CCS(=O)(=O)c1ccc2c(c1)NC(=O)CS2)NCCc1ccc(Cl)cc1	-	0	0	16.8µM	15.8µM	?
CCc1ccc(/C=C/C(=O)c2cc(Br)ccc(=O)c2O)cc1	-	?	44.7µM	21.2µM	79.4µM	20µM
COCC1CCN(Cc2cn(Cc3ccccc3)nc2-c2cc3ccccc3o2)CC1	?	0	56µM	0	0	0
O=C(O)CC/C=C\CC[C@H]1[C@@H](N2CCCCC2)[C@@H](O)C[C@@H]1OCc1ccc(-c2ccccc2)cc1	-	-	-	-	-	0
CC1Cc2ccccc2N1C(=O)CCS(=O)(=O)c1ccc2c(c1)NC(=O)CS2 (stereo not drawn)	-	0	0	18.9µM	?	?
COc1ccc(NC(=S)N(CCc2c(C)[nH]c3ccc(C)cc23)Cc2cccnc2)cc1	0	0	35.5µM	0	50.1µM	0
Cc1c(P(=S)(c2ccccc2)c2ccccc2)c2ccccc2n1CCc1ccccc1	-	-	-	-	0	-
S=c1nccc(-c2ccc(Cl)cc2)[nH]1	0	0	0	1.5µM	0	?
C/C(=N\NC(=O)c1cccc(Br)c1)c1ccccn1	-	0	3.5µM	0	22µM	0
CC(=Nc1ccccc1N)c1c(C)cc(=O)n(O)c1O	-	-	-	-	-	0
CC(C)n1c2ccccc2c2nnc(SCC(=O)Nc3ccccc3C(=O)O)nc21	-	?	-	26.7µM	0[11.4 µM]	0
COc1cccc(/C(O)=C2/C(=O)C(=O)N(CCN3CCOCC3)C2c2cccnc2)c1 (stereo not drawn)	0	0	?	0	0	0
Cc1cc2c(=Cc3ccc(N(C)C)cc3)c3ccccc3n2[n+]1C	-	32µM	-	0	45µM	0
CCOc1ccc(C2=CSC3=NCCN23)cc1Cl	0	0	0	?	0	79µM
SMILES	L3MBTL1 inh	HP1b binding inh	BAZ2B inh	PLK1 PBD inh	JMJD2A Tudor	VDR inh
CC(OC(=O)CNC(=O)c1ccc2ccccc2c1)C(=O)N(C)C1CCCCC1 (stereo not drawn)	0	0	0	0	0	0
O=C(Oc1ccc(F)cc1)c1nc(SCc2ccc(F)cc2)ncc1Cl	-	0	0	-	0	0
Cc1ccccc1OC(=O)n1c(=S)oc2cc(Cl)ccc21	-	0	0	13µM	35µM	0
CN=CC1=C(O)c2ccccc2C1=O	0	0	0	0	0	0
CCn1c(-c2cc(-c3ccc(C)cc3)nc3ccccc23)n[nH]c1=S	0	0	?	0	0	0
CCOC(=O)C1/C(=N\O)CC(C)(O)C(C(=O)OCC)C1c1ccc(N(C)C)cc1 (stereo not drawn)	-	0	79.4µM	0	0	0
CN(C)c1ccc(-c2ccc3ncnc(-n4ccnc4)c3c2)cc1	-	-	-	-	-	15.8µM
O=C(c1ccc2c(=O)n(CCc3ccccc3)c(=O)[nH]c2c1)N1CCN(C(=O)c2ccco2)CC1	-	0	-	-	0	0
Cc1nnc(SCC2=C(C(=O)O)N3C(=O)C(NC(=O)C(C)n4nc(C(F)(F)F)cc4C)C3SC2)s1 (stereo not drawn)	-	0	50.1µM	0	63.1µM	0
O=C1CS(=O)(=O)C2(C(=O)Nc3ccccc32)N1c1cccc(Cl)c1 (stereo not drawn)	-	0	0	-	0	0
O=C(CN1C(=O)c2ccccc2S1(=O)=O)Nc1ccc(S(=O)(=O)N2CCCCC2)cc1	-	0	0	23.8µM	0[11.4 µM]	0
CCOC(=O)c1cccc(NS(=O)(=O)c2ccc(-c3cnc(C4CC4)o3)cc2)c1	-	0	0	-	0	0

From PubChem BioAssay
